The source of these data is PubChem BioAssay (NCATS).

Assay [1] has as its target Alpha-galactosidase (Coffea arabica) (UniProt Q42656). Put plainly: Counterscreen for Glucocerebrosidase Inhibitors: qHTS Assay for Coffee Bean alpha-Galactosidase at pH 5.9 (AID 998). The note with it: coffee bean alpha-galactosidase enzyme assay; series mostly up to 76.9 µM. The essentials: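 In 50 mM citric acid pH 5.9 with 0.005% Tween-20, coffee bean enzyme hydrolyses 80 uM 4-MU alpha-D-galactopyranoside over 20 min at RT. Activity is normalized to controls; AC50 comes from Hill-modelled concentration-response data.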
In general terms: A counterscreen serves to expose hits that act by an unwanted route or on another target.

A short description of assay [2]: Cell Viability - LYMP2-026 (AID 989). Further: nearly all actives have a fitted effect of over 50% in size. The note with it: LYMP2-026 lymphoblastoid cell viability, qHTS; series mostly up to 92.2 µM. In outline: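 qHTS cytotoxicity: 2500 cells/well, 5 hr 37 C, compound 24 hr 37 C, CellTiter-Glo 30 min RT, luminescence. Tetraoctylammonium bromide positive control. AC50 via standard Hill fit.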
(qHTS replaces the single test concentration by a dilution series.)

Assay [3] can be described thus: Cell Viability - LYMP1-002 - Assay at 24 hr (AID 993). To be noted: LYMP1-002 lymphoblastoid cells viability; series mostly up to 92.2 µM. The essentials:
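CellTiter-Glo luminescence (intracellular ATP) after 24 h compound exposure, 37 C, in LYMP1-002 human lymphoblastoid cells; decreased ATP taken as cytotoxicity. AC50 from standard Hill fit of concentration-response curves.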

Assay [4] in a line: Cell Viability - LYMP1-002 - Assay at 40 hr (AID 994). Further: nearly all actives have a fitted effect of over 60% in size. The note with it: LYMP1-002 lymphoblastoid cell viability; series mostly up to 92.2 µM. In outline: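 qHTS cytotoxicity; 2500 cells/well, 5 hr 37 C settle, compound 40 hr 37 C. CellTiter-Glo, 30 min RT, luminescence (ATP). Concentration-response, Hill fit → AC50. Pos. ctrl tetraoctylammonium bromide.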
Assay [5] is described as follows: qHTS Assay for Identification of Small Molecule Inducers of Hypoxia Response (AID 2120; active means well fitted curve in the direction sought with a large enough effect in the signal ratio, with a control signal flat, not every such curve was filed as active; the % refers to the signal ratio). To be noted: hypoxia response reporter cells, beta-lactamase ratio readout; series mostly up to 104 µM. In outline:
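Read-out: CCF4 FRET emission ratio 460nm/530nm (excitation 405nm), converted to %Activity, with AC50 fitted across a compound titration. ME-180 cells carried an HRE-driven beta-lactamase reporter; compound exposure 17 h, 37 degrees C.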

Records with an inconclusive call do not appear. Entries that show only a call come without a potency. Calls of active or inactive are those of the source. Unless noted, the call rests on the fitted dose curve; in most records, active means well fitted curve in the direction sought with a large enough effect; inconclusive means small, poorly fitted or top-dose-only effect, or another doubt; inactive means no such curve, though single readings can be large; an effect the other way counts as inactive or inconclusive.

Sequence of Alpha-galactosidase (Coffea arabica) (Q42656 whole entry, looked up): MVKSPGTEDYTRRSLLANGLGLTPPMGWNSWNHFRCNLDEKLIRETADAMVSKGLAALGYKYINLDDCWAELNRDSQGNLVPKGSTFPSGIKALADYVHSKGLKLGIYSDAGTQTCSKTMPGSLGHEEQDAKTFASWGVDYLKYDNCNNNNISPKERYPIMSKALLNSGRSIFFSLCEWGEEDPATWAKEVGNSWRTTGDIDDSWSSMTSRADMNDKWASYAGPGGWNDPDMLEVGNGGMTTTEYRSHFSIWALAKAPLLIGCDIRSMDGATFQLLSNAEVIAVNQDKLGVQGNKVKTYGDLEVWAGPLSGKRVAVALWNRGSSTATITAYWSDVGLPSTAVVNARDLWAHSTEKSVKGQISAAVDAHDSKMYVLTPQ

`CC1=C(CC(=O)O)c2cc(F)ccc2/C1=C\c1ccc(S(C)=O)cc1` (configuration not stated): the molecule was called inactive in assay [1].
Turning to `CNC(=O)Oc1cccc2ccccc12`, the Potency result in assay [2], in assay [3] and in assay [4] was “inactive” throughout. The outcome in assay [5] was inactive.
As for `CCC(=O)c1ccc2c(c1)N(CCCN(C)C)c1ccccc1S2`, in assay [1], the molecule was called inactive.
Regarding `CC(C)NCC(O)COc1ccc(COCCOC(C)C)cc1` (configuration not stated), in assay [1], the result was inactive.
With `CCCC(C(=O)OCCN(CC)CC)(c1ccccc1)c1ccccc1`, the outcome in assay [1] was inactive.
As to `OCc1cc(C(O)CNCCCCCCOCCCCc2ccccc2)ccc1O` (configuration not stated), the molecule was classed as inactive in assay [1].
On to `CC1=C(C)C(=O)C(CCCCC#CCCCC#CCO)=C(C)C1=O`, for which the result in assay [1] was inactive.
As for `Cc1[nH]c(=O)c(C#N)cc1-c1ccc2nccn2c1`, the result in assay [1] was inactive.
Same read-out and setting: next, `COc1cc2c(cc1OC)-c1cc(=Nc3c(C)cc(C)cc3C)n(C)c(=O)n1CC2`: “inactive”.
